From PubChem
A selection: hits, their analogues and other compounds. The true share with any hit is near 3.5%.
BoNT A protease = inhibitors of Botulinum neurotoxin A light chain protease; multiplex microsphere protease substrate cleavage, flow cytometry; AID 588499; inhibition, % at 10 µM; 0.17% of 360,000 active; further: plate controls were buffer without enzyme for full effect and enzyme alone for no effect
BoNT F protease = BoNT F light chain protease inhibition; Multiplex microsphere protease cleavage assay, flow cytometry; AID 588497; 0.22% of 360,000 active; inhibition, % at 10 µM; in the data active means inhibition above about 35%, passing the limit was not always enough; inconclusive means no clear call, values can overlap the other calls; further: plate controls were buffer without enzyme for full effect and enzyme alone for no effect
Autofluor counter = compound fluorescence in toxin protease inhibitor counterscreen. compound autofluorescence counterscreen, microsphere flow cytometry; hits give high values. fluorescence intensity (test concentration not listed). 3.1% of 360,000 active. AID 624483; in the data active means fluorescence intensity above about 16000; inconclusive means no clear call, values can overlap the other calls
BH1578 lux ind = induces V. cholerae light production without autoinducers; V. cholerae BH1578 lux reporter, luminescence, 6 h; activation, % at 18.7 µM; 0.16% of 350,000 active; AID 588436; in the data active means activation mostly above about 9.7%, no sharp cut-off; inconclusive means no clear call, values can overlap the other calls; inactive means mostly below about 3.7%
Anthrax LF inh2 = anthrax lethal factor protease inhibition; multiplex microsphere protease cleavage assay, LF; 0.12% of 360,000 active; AID 588501; inhibition, % at 10 µM; further: plate controls were buffer without enzyme for full effect and enzyme alone for no effect
The depositor's hits bear a star; i = inactive; ? = inconclusive; · = no result shown. Unless noted, no stated cut-off is given here; in the data, active means inhibition above about 30%; inconclusive means no clear call, values can overlap the other calls; inactive means below that.

SMILES | BoNT A protease | BoNT F protease | Autofluor counter | BH1578 lux ind | Anthrax LF inh2
Clc1cccc(Cl)c1Cn1cc(Br)cn1 | 1 | 3 | 16279* | 0 | -1
COC(=O)CSc1nnc2n1C(C)(C)Cc1ccccc1-2 | -1 | 3 | 16446* | i | 0
Cc1cc2c(c(=O)n1CCCn1ccnc1)C(c1ccco1)C(C#N)=C(N)O2 (configuration not stated) | 1 | 0 | 22337* | i | 0
O=C1CC(c2cccs2)c2cc3c(cc2N1)OCO3 (configuration not stated) | -3 | -8 | 23380* | 0 | -2
CCCC(c1nnnn1CCOC)N(Cc1cc2cc(C)c(C)cc2[nH]c1=O)CC1CCCO1 (configuration not stated) | 0 | -1 | 16616* | 0 | 1
Cc1onc(-c2c(Cl)cccc2Cl)c1C(=O)Nc1ccc(N2CCOCC2)cc1 | 1 | ? | 3504 | 0 | -3
CCOC(=O)C1=C(c2ccccc2)N=c2s/c(=C\c3cc(OC)c(OC)c(OC)c3)c(=O)n2C1c1cccs1 (configuration not stated) | 41* | 19 | 3932 | 5 | 34*
Cc1ccc(-n2nc(C)cc2NC(=O)COc2cc(C)cc3oc(=O)c4c(c23)CCC4)cc1 | 1 | 3 | 22051* | -2 | -1
CCCCN(CCCC)S(=O)(=O)c1ccc(NC(=O)Cc2cccs2)cc1 | 1 | 1 | 23090* | 0 | -2
CCc1cc(C(=O)NNC(=S)Nc2cccc(C)c2)cs1 | -5 | -7 | 21356* | 11 | 1
Cc1onc(-c2c(F)cccc2Cl)c1C(=O)NC1=NCCS1 | 0 | -4 | 7911 | -1 | 1
COC(=O)c1cnn2c(C)c(Cc3cccc(F)c3)c(C)nc12 | -1 | -12 | 4348 | 0 | -10
CN(C(=O)c1ccccc1C(=O)OCC(=O)Nc1ccccc1)c1ccccc1 | · | · | · | i | ·
c1ccc(OCc2nn3c(-c4ccncc4)nnc3s2)cc1 | -4 | -5 | 21442* | i | -1
COc1cccc(/C=C2\NC(=O)NC2=O)c1O | 1 | -2 | 3568 | 0 | -5
CC(C)CC(C(=O)N1CCOCC1)N1Cc2ccccc2C1=O (configuration not stated) | -1 | -4 | 3354 | · | 4
CC(=O)NNC(=O)CCC(=O)Nc1ccccc1 | -1 | -9 | 11331 | -2 | -1
Cc1oc(=O)c(NC(=O)c2cccc(Cl)c2)cc1C(=O)c1ccccc1 | ? | 1 | 21979* | -3 | 0
CCCCC1CCC(C(=O)Nc2ccccc2N2CCOCC2)CC1 (configuration not stated) | -1 | -18 | ? | 0 | 2
Cc1cc(C(=O)Nc2nc3c(s2)CCCC3)cs1 | -2 | -4 | 16226* | 0 | -4
Cc1ccc(S(=O)(=O)N2CCCC2C(=O)O)s1 (configuration not stated) | -2 | -4 | 24047* | -6 | 0
O=C(C(=O)N1CCN(c2ccccc2F)CC1)c1cn(CC(=O)N2CCCC2)c2ccccc12 | 0 | 0 | 3102 | 0 | 0
N#Cc1cc2c(nc1SCC(=O)NCc1ccc3c(c1)OCO3)CCCCC2 | 2 | 0 | 18758* | i | -1
O=C(NC(=S)NCCN1CCOCC1)c1ccccc1 | 0 | -1 | 2010 | 2 | -2
Cc1nc2c(C(=O)O)cnn2c(C)c1Cc1ccccc1F | ? | 8 | 19848* | -1 | -13
SMILES | BoNT A protease | BoNT F protease | Autofluor counter | BH1578 lux ind | Anthrax LF inh2
CCCCNC(=O)COC(=O)c1ccc(NS(=O)(=O)c2ccc3c(c2)OCCO3)cc1 | -6 | -7 | 21536* | 11 | 1
COc1ccc(-n2nnnc2S(=O)(=O)CC(=O)N2CCCCC2)cc1 | 0 | -3 | 5100 | 0 | -7
CC1(C)CC(=O)c2cc(OCC(=O)N3CCCCCC3)ccc2O1 | 16 | 20 | 14619 | 0 | -17
COc1ccc(/C(C)=N/NC(=O)C(NC(=O)c2ccccc2)c2n[nH]c(=O)c3ccccc23)c(OC)c1 (configuration not stated) | 0 | 6 | 4254 | -4 | -10
Cn1c(Cl)nc2c1c(=O)n(Cc1cccc(Br)c1)c(=O)n2C | 0 | -1 | 20509* | -1 | 0
CC1=NN(C(=O)c2cccc(Cn3nc(C)c([N+](=O)[O-])c3C)c2)C(O)(C(F)(F)F)C1 (configuration not stated) | -4 | -7 | 24994* | -2 | 0
COc1ccc(-c2nc(CS(=O)(=O)CC(=O)NCCc3cc(OC)ccc3OC)c(C)o2)cc1 | -2 | -2 | 17109* | i | -3
COc1ccc(N2CCN(C(c3cccs3)C(C)NS(=O)(=O)c3ccccc3)CC2)cc1 (configuration not stated) | -2 | -7 | 16688* | -1 | -11
O=c1c2ccccc2cnn1-c1ccc(Br)cc1 | 0 | -1 | 2688 | -1 | 2
Cc1nc2cc(NC(=O)N3CCN(c4ccccn4)CC3)ccc2o1 | 0 | -10 | 6579 | -2 | -5
CCCNc1nc(Nc2ccc(C)cc2)nc(N2CCCC2)n1 | 0 | 1 | 16266* | i | 0
CCN(CC)CCNC(=S)NC(=O)c1cn(-c2ccccc2)nc1-c1ccc(OC)cc1 | -1 | -9 | 3394 | i | -2
O=C(C1CC(=O)N(c2ccccc2)C1)N1CCN(c2ccccc2)CC1 (configuration not stated) | 1 | 2 | 5685 | 0 | 5
c1ccc(N2CCN(c3c4c(nc5ncnn35)CCC4)CC2)cc1 | 3 | 6 | 21815* | -1 | -1
COc1ccc(CCN2CC(C(=O)N3CCC(O)(c4ccccc4)CC3)CCC2=O)cc1 (configuration not stated) | -1 | 1 | 6016 | i | 0
CC(=O)Nc1nnc(/C=C/c2cccc([N+](=O)[O-])c2)s1 | 0 | 63* | 4252 | 0 | -2
Cc1cc(C)cc(NC(=O)c2cccn2-c2ncc(C(F)(F)F)cc2Cl)c1 | ? | -7 | 25062* | i | -3
CCN(CC)S(=O)(=O)c1ccc(OC)c(NC(=O)c2ccc(-n3cncn3)c([N+](=O)[O-])c2)c1 | -2 | 3 | ? | i | 0
CCC(=O)Nc1nc(-c2ccccc2)ns1 | 2 | 2 | 21302* | 11 | -2
COC(=O)c1ccc(Cl)c(NC(C)=O)c1 | ? | -5 | 21958* | -3 | 1
O=C(NCCN1CCOCC1)c1cc(-c2ccc(Cl)cc2)on1 | ? | -5 | 17467* | i | -3
Cc1ccc(-c2noc(C3CCCN(C(=O)c4ccc(F)cc4F)C3)n2)cc1 (configuration not stated) | 0 | -5 | 11435 | i | -3
CC(=O)NCCCc1nc2ccccc2n1Cc1ccccc1F | 0 | 4 | 4306 | 0 | -4
Fc1ccc(-n2cc(CNCCc3cccnc3)c(-c3ccccc3Cl)n2)cc1 | 0 | -13 | 3747 | -1 | 0
Cn1c(=O)c(=O)n(C)c2cc(S(=O)(=O)N3CCCCC3)ccc21 | 0 | -1 | 23051* | -2 | -1
COCCn1c(SCC(=O)NCc2ccc3c(c2)OCO3)nc2ccccc2c1=O | 0 | 2 | 3221 | 0 | -2
O=C(O)CSC1CC(=O)N(c2ccc(Br)cc2)C1=O (configuration not stated) | -1 | 14 | 3148 | 2 | 11
Cc1ccc2c(c1)N(CCC(=O)N1CCC3(CC1)OCCO3)C(=O)C(C)O2 (configuration not stated) | 1 | 1 | 6156 | i | -10
CC1(C(=O)NC2CCCC2)CCC(=O)N1Cc1ccccc1 (configuration not stated) | ? | 0 | 23334* | 0 | -3
